Giardia killer: kills Giardia lamblia; Giardia lamblia trophozoite viability; activity change, % at 7.66 µM, hits read low; 340,000 tested, 0.15% active; AID 540267; in the data active = activity change below about -80%; inconclusive = between about -30% and that limit;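 also: parasites exposed to compound for two days anaerobically before the ATP read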
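Each well holds 100 Giardia trophozoites and compound. After two days (48 hrs) at 37 deg C in anaerobic conditions, ATP is quantified by luminescence.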
Sfp PPTase inh: Sfp phosphopantetheinyl transferase inhibition; Biochemical Sfp PPTase activity, qHTS; Potency, µM, hits mostly inhibitors; 310,000 tested, 3.5% active; AID 1490;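 also: the enzyme is Sfp with the accession as filed and its product quenches rhodamine fluorescence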
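With Hepes-Na pH 7.6 buffer containing 10 mM MgCl2, Sfp (15 nM) modified BHQ-2-YbbR (12.5 uM) using rhodamine-CoA (5 uM). Two reads 30 minutes apart at 525/598 nm yielded each well's rate.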
FBPA coupling cs: coupling enzyme interference in Giardia aldolase counter-screen; coupling enzyme system counterscreen, AmpLite Red fluorescence; activity change, negative = inhibition, % at 58.2 µM, hits read low; 290,000 tested, 0.67% active; in the data active = activity change below about -30%
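First, compound is pin-transferred into glyceraldehyde-3-phosphate coupling-enzyme reagent at 57.5 uM final and held 10 min at RT. Next, substrate, coupling system and AmpLite Red are added. After 20 min RT, fluorescence (525/598 nm) is read.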
ELG1 repair inh: inhibitors of ELG1-dependent DNA repair in HEK293T cells | 330,000 tested, 2.3% active | Potency, µM (highest dose often 46.1 µM), most hits filed as inhibitors | HEK293T ELG1-luciferase reporter, luminescence, 16 h; DNA damage induced by 5-fluorouridine; also: nearly all actives have a fitted effect of over 55% in size
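Quantitative HTS, concentration-response format. 2,000 cells/well co-treated with 5-fluorouridine and compound, 16 hr in 5% CO2 at 37 °C; ONE-Glo luminescence read after 30 min.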
Numbers stand for hits. Rows were chosen to be rich in hits. Some 5.5% of all compounds tested hit in one or more screens of this group. Unless noted, calls follow the shape of the dose curve; as a rule, active = well fitted curve in the direction sought with a large enough effect; inconclusive = small, poorly fitted or top-dose-only effect, or another doubt; inactive = no such curve, though single readings can be large; an effect the other way counts as inactive or inconclusive.

Screening CC1CC(C)CN(S(=O)(=O)c2ccc3c(c2)CCN3C(=O)C2CC2)C1 (stereo not given) returned Giardia killer inactive, Sfp PPTase inh inactive and ELG1 repair inh inactive.
For O=C(Cc1ccccc1)Nc1ccccc1N1CCOCC1 the results were Giardia killer inactive, Sfp PPTase inh inactive and ELG1 repair inh inactive.
For C/C(=N\NC(=O)c1ccccn1)c1ccc(Cl)cc1 the results were Giardia killer inactive, Sfp PPTase inh 89.1µM, FBPA coupling cs inactive and ELG1 repair inh inconclusive.
CC(=O)OCCCNc1cc(Sc2nc3ccccc3s2)c2nonc2c1[N+](=O)[O-] was read as Giardia killer inactive, Sfp PPTase inh 2.5µM, FBPA coupling cs -35 and ELG1 repair inh inactive.
`Cc1cc(C)c(NC(=S)N2CCN(c3ccc([N+](=O)[O-])cn3)CC2)cc1C` gave Giardia killer inactive, Sfp PPTase inh inactive, FBPA coupling cs inactive and ELG1 repair inh inactive.
Oc1ccccc1-c1nc(NCc2ccco2)c2ccccc2n1 was read as Giardia killer inactive, Sfp PPTase inh inconclusive, FBPA coupling cs inactive and ELG1 repair inh inactive.
Screening COc1cc(-c2n[nH]c(=S)n2-c2ccc(Br)cc2)cc(OC)c1OC returned Giardia killer inactive, Sfp PPTase inh inactive, FBPA coupling cs inactive and ELG1 repair inh inactive.
For CC(C)N(Cc1ccccc1)C(=O)COC(=O)c1c(F)cccc1F the results were Giardia killer inactive and ELG1 repair inh inactive.
`O=C(NC(=S)Nc1ccccc1C(=O)O)c1ccc2ccccc2c1` gave Giardia killer inactive, Sfp PPTase inh 45µM, FBPA coupling cs inactive and ELG1 repair inh inactive.
Screening Cc1ccc(C)c(Cn2nnc3c(=O)[nH]c(C4CCCN(C(=O)C5CCCCC5)C4)nc32)c1 (stereo not given) returned Giardia killer inactive, Sfp PPTase inh 50µM, FBPA coupling cs inactive and ELG1 repair inh inactive.
For CCOC(=O)c1c(N)ssc1=S the results were Giardia killer inactive, Sfp PPTase inh 22µM, FBPA coupling cs inactive and ELG1 repair inh inconclusive.
O=C(NCc1ccco1)c1ccc(S(=O)(=O)N2CCOCC2)cc1 was read as Giardia killer inactive, Sfp PPTase inh 20µM, FBPA coupling cs inactive and ELG1 repair inh inactive.
Screening CCOc1ccc(CCN2C(=S)N([C@@H](CC(C)C)CN3CCCC3CN3C(=S)NC[C@@H]3Cc3ccc(O)cc3)C[C@@H]2CC(C)C)cc1 (stereo not given in full) returned Giardia killer inactive.
CCCCOc1ccc(-c2csc(N)n2)cc1[N+](=O)[O-] was read as Giardia killer inactive, Sfp PPTase inh 40µM, FBPA coupling cs inactive and ELG1 repair inh inconclusive.
`C[C@H](NC(=O)c1cc2c(cn1)[nH]c1ccccc12)C(=O)O` gave Giardia killer inactive, Sfp PPTase inh 8.91µM, FBPA coupling cs inactive and ELG1 repair inh inactive.
Screening CCOc1ccc(NC(=O)c2cccnc2C(=O)O)cc1 returned Giardia killer inactive, Sfp PPTase inh 56µM, FBPA coupling cs inactive and ELG1 repair inh inconclusive.
For COc1cc(/C=C/CNC[C@H]2O[C@@H](n3ccc(=O)[nH]c3=O)[C@H](O)[C@@H]2O)ccc1O the results were Giardia killer inactive.
`Cc1ccc(S(=O)(=O)N2CCC(N3CCC(C)CC3)CC2)cc1` gave Giardia killer inactive, Sfp PPTase inh inactive and ELG1 repair inh inactive.
For Cc1[nH][nH]c(=O)c1C(c1ccc(-c2ccc(Cl)cc2Cl)o1)c1c(C)[nH][nH]c1=O the results were Sfp PPTase inh 50µM, FBPA coupling cs -58 and ELG1 repair inh inactive.
`COc1ccccc1-c1nnc2n1N=C(c1c(OC)cccc1OC)CS2` gave Sfp PPTase inh inactive and FBPA coupling cs inactive.
Screening O=C(c1ccco1)N1CCN(c2ncnc3sc4c(c23)CCC4)CC1 returned Giardia killer inactive, Sfp PPTase inh 79.4µM, FBPA coupling cs inactive and ELG1 repair inh 14.6µM.
Cc1nnc(NC(=O)CSc2nc3c(c(=O)n2C)SC(C)C3)s1 (stereo not given) was read as Giardia killer inactive, Sfp PPTase inh inactive, FBPA coupling cs inactive and ELG1 repair inh inactive.
Cc1ccc(OCCNC(=O)/C=C/c2ccco2)cc1C was read as Giardia killer inconclusive, Sfp PPTase inh 10µM, FBPA coupling cs inactive and ELG1 repair inh inactive.
Screening CC(C)Cc1nnc(NC(=O)CCC(=O)N2CCN(Cc3ccc(F)cc3)CC2)s1 returned Giardia killer inactive, Sfp PPTase inh inactive, FBPA coupling cs inactive and ELG1 repair inh inconclusive.
Screening COc1ccccc1CNCc1cc(Br)ccc1OC returned Giardia killer inactive, Sfp PPTase inh 63µM, FBPA coupling cs inactive and ELG1 repair inh inconclusive.
O=C(O)/C=C/C(=O)c1ccc(O)cc1 was read as Giardia killer inactive, Sfp PPTase inh 2.2µM, FBPA coupling cs inactive and ELG1 repair inh inconclusive.
Screening COc1ccc(NC(=O)Nc2sc(NS(=O)(=O)c3ccccc3)nc2C)cc1 returned Giardia killer inactive, Sfp PPTase inh 45µM, FBPA coupling cs inactive and ELG1 repair inh inactive.
Cc1c([N+](=O)[O-])c2ccc(O)cc2n1-c1ccccc1 was read as Giardia killer inactive, Sfp PPTase inh inactive, FBPA coupling cs inactive and ELG1 repair inh 4.6µM.
COc1ccc(/C=N/NC(=O)c2cc(-c3cccnc3)nc3ccccc23)c(OC)c1 was read as Giardia killer inactive, Sfp PPTase inh inactive, FBPA coupling cs inactive and ELG1 repair inh inactive.
`CCn1cc(C(=O)NCc2ccco2)c(=O)c2cc(S(=O)(=O)N3CCCCCC3)ccc21` gave Giardia killer inactive, Sfp PPTase inh inconclusive, FBPA coupling cs inactive and ELG1 repair inh 4.6µM.
For Cc1ccc(NC(=O)CSc2nnc(-c3ccco3)o2)c(C)c1 the results were Giardia killer inactive, Sfp PPTase inh inactive, FBPA coupling cs inactive and ELG1 repair inh inactive.
For CCOC(=O)c1c(NC(=O)CSc2ncnc3ccccc23)sc(C(C)=O)c1C the results were Giardia killer inactive, Sfp PPTase inh inactive, FBPA coupling cs inactive and ELG1 repair inh 15µM.
Screening COc1cc(C(=O)OCC(=O)N2CCN(C(C)=O)CC2)ccc1OCC(C)C returned Giardia killer inactive and ELG1 repair inh inactive.
Screening Cc1cc(C)c(NC(=O)c2cccc(NC(=O)c3ccco3)c2)c(C)c1 returned Giardia killer inconclusive, Sfp PPTase inh inactive, FBPA coupling cs inactive and ELG1 repair inh inactive.
Screening O=C(CSc1cn[nH]n1)Nc1ccc(Cl)cc1Cl returned Giardia killer inactive, Sfp PPTase inh inactive, FBPA coupling cs inactive and ELG1 repair inh inactive.
`Brc1cccc(OCCn2ccnc2)c1` gave Giardia killer inactive, Sfp PPTase inh 56.2µM, FBPA coupling cs inactive and ELG1 repair inh inactive.
For CCOC(=O)C1=C(C)NC(=S)NC1c1cc(C)sc1C (stereo not given) the results were Giardia killer inactive, Sfp PPTase inh inactive, FBPA coupling cs inactive and ELG1 repair inh inactive.
